Molecules are shown by their SMILES. Values without a mark were called inactive. For some assays here: Results with a measured potency or affinity are listed apart. The source made the active and inactive calls. Unless noted, how the calls were made is not given here.

Assay [1] can be described thus: antimalarial activity against Dd2 strain (AID 2302;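 active means growth inhibition above 50% at the single 2 µM test dose, taken to imply half-maximal potency below 2 µM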;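 further: 0% = DMSO untreated growth and 100% = chloroquine plus artemisinin killed control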). The following applies: P. falciparum Dd2 in RBCs, LDH growth readout, 72 h; at 2 µM; hits give high values.
The nature of assay [2]: human hepatoma cell viability loss – ATP luminescence, cytotoxicity control for P. falciparum antimalarial project, primary screen (AID 2303;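 active means inhibition above 50%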;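 further: 0% = DMSO wells and 100% = digitonin-killed cells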). The settings on record: HepG2 viability, 24-48 h, at 10 µM, hits give high values.
The target of assay [3] is L-lactate dehydrogenase (Plasmodium falciparum (isolate CDC / Honduras)) (UniProt Q27743). The assay is described as follows: PfLDH activity inhibition – cell lysate, 3D7 strain, counter-screen for P. falciparum growth inhibition project (AID 2304).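 Further: 0% = vehicle and 100% = reference inhibitor.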 The following applies: P. falciparum 3D7 crude extract, LDH APAD/NBT absorbance; at 2 µM; hits give high values.
Chain of L-lactate dehydrogenase (Plasmodium falciparum (isolate CDC / Honduras)) (Q27743 whole entry, looked up): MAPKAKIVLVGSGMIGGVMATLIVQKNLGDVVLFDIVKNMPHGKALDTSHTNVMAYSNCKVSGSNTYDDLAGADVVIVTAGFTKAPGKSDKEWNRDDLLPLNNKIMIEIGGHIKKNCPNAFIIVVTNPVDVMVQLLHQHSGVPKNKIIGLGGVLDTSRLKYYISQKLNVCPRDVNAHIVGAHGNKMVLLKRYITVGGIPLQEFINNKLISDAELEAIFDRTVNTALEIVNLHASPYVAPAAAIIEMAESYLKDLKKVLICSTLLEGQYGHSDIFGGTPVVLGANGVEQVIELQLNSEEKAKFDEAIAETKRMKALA
Assay [4] can be described thus: inhibition of 3D7 malaria parasite growth – strain 3D7 (AID 2306).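 Further: 0% = DMSO wells and 100% = chloroquine plus artemisinin control wells.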 The following applies: P. falciparum 3D7 erythrocytic growth, LDH absorbance, 72 h; at 2 µM; hits give high values.
Assay [5] concerns the target Calcium-dependent protein kinase 1 (Plasmodium falciparum (isolate 3D7)) (UniProt P62344). The assay is described as follows: PfCDPK1 kinase inhibitors, biochemical, TCAMS library (AID 1159585; cut-off not given, nearly all actives have IC50 up to about 0.98 µM;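 further: inhibitors leave more ATP so luminescence rises with inhibition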). The following applies: recombinant PfCDPK1, Kinase-Glo ATP depletion luminescence.
Assay [6] has as its target Plasmodium falciparum protein kinase 6 (PK6, PF3D7_1337100) (UniProt Q8IDW1). The assay is described as follows: PfPK6 kinase inhibitors, biochemical, TCAMS library (AID 1159586). The settings on record: recombinant PfPK6, Kinase-Glo ATP depletion luminescence. For orientation: In Kinase-Glo more light means more ATP remaining.
Assay [7] has as its target Protein kinase 7 (PK7), Plasmodium falciparum 3D7 (PF3D7_0213400) (UniProt Q7YTF7). The assay is described as follows: inhibition of Plasmodium PK7 catalytic activity – biochemical, TCAMS antimalarial set, Kinase-Glo luminescence (AID 1159587). The following applies: recombinant PfPK7, Kinase-Glo ATP depletion luminescence.
The target of assay [8] is Calcium-dependent protein kinase 4 (Plasmodium falciparum (isolate 3D7)) (UniProt Q8IBS5). Briefly: PfCDPK4 kinase inhibitors, biochemical, TCAMS library (AID 1159588; cut-off not given, nearly all actives have IC50 up to about 0.91 µM). The settings on record: recombinant PfCDPK4, Kinase-Glo ATP depletion luminescence.
Chain of Calcium-dependent protein kinase 4 (Plasmodium falciparum (isolate 3D7)) (Q8IBS5 whole entry, looked up): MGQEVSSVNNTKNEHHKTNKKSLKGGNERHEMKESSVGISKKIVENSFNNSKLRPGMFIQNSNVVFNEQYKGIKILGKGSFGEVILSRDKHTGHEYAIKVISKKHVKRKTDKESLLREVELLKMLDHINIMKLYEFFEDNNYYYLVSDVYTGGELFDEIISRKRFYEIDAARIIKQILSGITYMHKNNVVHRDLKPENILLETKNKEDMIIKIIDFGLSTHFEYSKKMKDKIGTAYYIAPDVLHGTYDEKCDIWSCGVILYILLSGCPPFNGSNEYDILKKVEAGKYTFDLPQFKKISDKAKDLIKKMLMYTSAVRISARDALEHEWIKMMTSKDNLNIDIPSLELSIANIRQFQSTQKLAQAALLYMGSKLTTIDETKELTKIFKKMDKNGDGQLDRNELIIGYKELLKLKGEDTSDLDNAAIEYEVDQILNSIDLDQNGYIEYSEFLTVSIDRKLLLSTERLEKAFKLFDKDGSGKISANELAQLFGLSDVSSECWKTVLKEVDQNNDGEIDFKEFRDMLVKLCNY

Chain of Calcium-dependent protein kinase 1 (Plasmodium falciparum (isolate 3D7)) (P62344 whole entry, looked up): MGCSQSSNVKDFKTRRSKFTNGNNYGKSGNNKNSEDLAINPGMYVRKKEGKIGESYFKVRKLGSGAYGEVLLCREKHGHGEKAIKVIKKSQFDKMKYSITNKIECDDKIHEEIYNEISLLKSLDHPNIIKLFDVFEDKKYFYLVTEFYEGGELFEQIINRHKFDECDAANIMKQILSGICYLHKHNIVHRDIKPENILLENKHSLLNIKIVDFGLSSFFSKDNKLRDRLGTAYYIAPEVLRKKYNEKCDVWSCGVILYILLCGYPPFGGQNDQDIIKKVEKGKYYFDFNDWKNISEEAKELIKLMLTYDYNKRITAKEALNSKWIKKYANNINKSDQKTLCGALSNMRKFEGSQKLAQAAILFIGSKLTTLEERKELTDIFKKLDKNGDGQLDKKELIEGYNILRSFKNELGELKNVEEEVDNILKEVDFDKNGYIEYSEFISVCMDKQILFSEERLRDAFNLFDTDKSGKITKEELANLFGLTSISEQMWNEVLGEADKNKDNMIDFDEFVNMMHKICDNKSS
Chain of Plasmodium falciparum protein kinase 6 (PK6, PF3D7_1337100) (Q8IDW1 1-305): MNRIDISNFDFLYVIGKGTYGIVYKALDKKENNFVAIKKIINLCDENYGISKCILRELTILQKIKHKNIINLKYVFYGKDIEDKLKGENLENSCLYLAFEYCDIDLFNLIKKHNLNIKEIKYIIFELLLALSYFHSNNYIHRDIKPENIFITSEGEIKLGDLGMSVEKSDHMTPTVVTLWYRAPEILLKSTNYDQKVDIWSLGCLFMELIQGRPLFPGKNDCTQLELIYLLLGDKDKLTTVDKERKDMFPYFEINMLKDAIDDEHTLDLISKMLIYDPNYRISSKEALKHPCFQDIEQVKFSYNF
Chain of Protein kinase 7 (PK7), Plasmodium falciparum 3D7 (PF3D7_0213400) (Q7YTF7 1-343): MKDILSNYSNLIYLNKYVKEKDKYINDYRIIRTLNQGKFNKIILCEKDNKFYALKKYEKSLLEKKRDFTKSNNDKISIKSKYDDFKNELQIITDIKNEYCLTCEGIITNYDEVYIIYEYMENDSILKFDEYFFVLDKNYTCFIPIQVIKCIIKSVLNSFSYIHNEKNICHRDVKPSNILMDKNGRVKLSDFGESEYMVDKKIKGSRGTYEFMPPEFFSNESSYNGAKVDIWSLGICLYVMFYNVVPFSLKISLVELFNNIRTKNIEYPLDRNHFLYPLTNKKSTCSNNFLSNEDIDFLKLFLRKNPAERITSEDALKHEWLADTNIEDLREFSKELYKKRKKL

Consider `Cc1cccc2[nH]c(-c3ccc(-c4ccc(CN5CCCC5CN)cc4)cc3)nc12` (configuration not stated), for which the values for the growth inhibition in assay [1] and in assay [4] were 65% (active) and 99% (active), respectively. For the same molecule, the inhibition in assay [2] was 28%; in assay [3] it was 1%. Besides, the outcome in assay [5], in assay [6], in assay [7] and in assay [8] was inactive.

Turning to `O=S(=O)(Nc1cc2c(cc1O)CCN(C1CCC1)CC2)c1ccc(-c2ccc(F)cc2)cc1`, the growth inhibition in assay [1] is 99% (active); in assay [4], 101% (active). Further, the inhibition was 16% in assay [2] and -1% in assay [3]. Besides, the result in assay [5], in assay [6], in assay [7] and in assay [8] was inactive.

With `Cc1cc(C(=O)Nc2ccc(-c3ccccc3)cc2)no1`, the values for the growth inhibition in assay [1] and in assay [4] were 94% (active) and 90% (active), respectively. The inhibition in assay [2] was 6%; in assay [3], -3%. In addition, the result in assay [5], in assay [6], in assay [7] and in assay [8] was inactive.

As for `Cc1ccc(-c2nc3cc(NC(=O)c4ccc([N+](=O)[O-])o4)ccc3o2)cc1Cl`, the growth inhibition was 97% (active) in assay [1] and 102% (active) in assay [4]. In addition, the results for the inhibition in assay [2] and in assay [3] were 24% and -3%, respectively. Further, the outcome in assay [5], in assay [6], in assay [7] and in assay [8] was inactive.

With `Cc1cc(C)c(CON2C(N)=NC(N)=NC2(C)C)cc1C`, the growth inhibition is 93% (active) in assay [1] and 92% (active) in assay [4]. Also, the inhibition in assay [2] was 65% (active); in assay [3], 2%. Further, the result in assay [5], in assay [6], in assay [7] and in assay [8] was inactive.

As to `Cc1ccc(N2C(=O)C3C(C2=O)[C@]2(c4ccccc4)C(=O)[C@@]3(c3ccccc3)C(c3ccccc3)=C2c2ccccc2)cc1` (some centres not stated), the growth inhibition in assay [1] is 96% (active); in assay [4], 92% (active). The inhibition is 17% in assay [2] and -2% in assay [3]. Further, the result in assay [5], in assay [6], in assay [7] and in assay [8] was inactive.

For the molecule `Cc1ccc(NC(=O)NC2CCN(CCC(NC(=O)Cc3ccccc3)c3ccc(Cl)c(Cl)c3)CC2)cc1` (configuration not stated), the growth inhibition in assay [1] was 2%; in assay [4], 100% (active). Besides, the inhibition in assay [2] is 16%; in assay [3], -1%. Also, the outcome in assay [5], in assay [6], in assay [7] and in assay [8] was inactive.

As to `Nc1nc(N)c2cc(NS(=O)(=O)c3ccc(-c4ccccc4)cc3)ccc2n1`, the growth inhibition in assay [1] was 54% (active); in assay [4] it was 102% (active). In addition, the values for the inhibition in assay [2] and in assay [3] were 7% and -3%, respectively. Besides, the result in assay [5], in assay [6], in assay [7] and in assay [8] was inactive.

In the case of `CO/C(=C\C=C\c1cc2cc(Cl)c(Cl)cc2[nH]1)C(=O)NCCCCN1CCN(c2ccccc2OC)CC1`, the growth inhibition is 96% (active) in assay [1] and 100% (active) in assay [4]. Moreover, the figures for the inhibition in assay [2] and in assay [3] were 55% (active) and -1%, respectively. The outcome in assay [5], in assay [6], in assay [7] and in assay [8] was inactive.

For the molecule `O=C1Nc2cccc3c2C1(CCCCCN1CCC(c2c[nH]c4ccncc24)CC1)CCC3` (configuration not stated), the growth inhibition in assay [1] is 3%; in assay [4] it was 95% (active). Besides, the inhibition is 8% in assay [2] and 6% in assay [3]. For the same molecule, the result in assay [5], in assay [6], in assay [7] and in assay [8] was inactive.

As for `O=C(C=Cc1ccc(Br)cc1)N1CCC(CCN2CCC(c3c[nH]c4ccccc34)CC2)CC1`, the growth inhibition in assay [1] was 24%; in assay [4], 98% (active). Also, the results for the inhibition in assay [2] and in assay [3] were 47% and 2%, respectively. For the same molecule, the outcome in assay [5], in assay [6], in assay [7] and in assay [8] was inactive.

For the molecule `N#Cc1cccc(-c2nc(NCc3cccc(C(F)(F)F)c3)nn2-c2cccc(C(F)(F)F)c2)c1`, the growth inhibition in assay [1] was 88% (active); in assay [4], 94% (active). The inhibition was 12% in assay [2] and 3% in assay [3]. The result in assay [5], in assay [6], in assay [7] and in assay [8] was inactive.

In the case of `COc1ccc(CNCc2cccc(-c3cccc(-c4nc5ccccc5[nH]4)c3)c2)cc1`, the figures for the growth inhibition in assay [1] and in assay [4] were 50% (active) and 102% (active), respectively. The inhibition is 24% in assay [2] and 1% in assay [3]. Also, the outcome in assay [5], in assay [6], in assay [7] and in assay [8] was inactive.

On to `Fc1ccc(NC(=S)NCCc2ccccc2)cc1`, for which the growth inhibition in assay [1] was 0%; in assay [4] it was 99% (active). For the same molecule, the inhibition in assay [2] was -1%; in assay [3], 3%. Besides, the result in assay [5], in assay [6], in assay [7] and in assay [8] was inactive.

For `Cc1cccc2[nH]c(-c3cccc(-c4cccc(NC(=O)c5cccnc5Cl)c4)c3)nc12`, the growth inhibition in assay [1] is 32%; in assay [4], 97% (active). The figures for the inhibition in assay [2] and in assay [3] were -1% and 0%, respectively. In addition, the outcome in assay [5], in assay [6], in assay [7] and in assay [8] was inactive.

As to `COc1ccc(-c2ccc(CNC(=O)c3ccc(C#N)cc3)c(F)c2)cc1CN1CCCN(C)CC1`, the growth inhibition was 1% in assay [1] and 90% (active) in assay [4]. For the same molecule, the inhibition was 6% in assay [2] and -10% in assay [3]. The outcome in assay [5], in assay [6], in assay [7] and in assay [8] was inactive.

Take `CCc1ccc(O)c(-c2cc(C(=O)Nc3ccc(OC)c(Cl)c3)[nH]n2)c1`: the values for the growth inhibition in assay [1] and in assay [4] were 97% (active) and 93% (active), respectively. The values for the inhibition in assay [2] and in assay [3] were 15% and -1%, respectively. Also, the outcome in assay [5], in assay [6], in assay [7] and in assay [8] was inactive.

For the molecule `O=S(=O)(NCCN1CCCC1)c1ccc(-c2ccc(CNCc3ccccc3)cc2)cc1F`, the growth inhibition in assay [1] is 39%; in assay [4], 83% (active). The inhibition in assay [2] is 35%; in assay [3], 4%. Further, the result in assay [5], in assay [6], in assay [7] and in assay [8] was inactive.

Regarding `COc1ccc(CNCc2ccc(-c3cccc(-c4nc5ccc(F)cc5[nH]4)c3)cc2)cc1`, the growth inhibition in assay [1] was 94% (active); in assay [4] it was 102% (active). For the same molecule, the inhibition in assay [2] is 33%; in assay [3], 3%. Moreover, the outcome in assay [5], in assay [6], in assay [7] and in assay [8] was inactive.

What is called inhibition is the drop in the measured response relative to a control, in per cent.

The values are drawn from PubChem BioAssay.
